Reference: PubChem BioAssay AID1626 (SRMLSC, 2009)
Among all 220,000 compounds or so, about 2,000 (0.91%) were called active. Another 2% or so got no clear call; they are omitted. The list is a sample of the results. Entries with a potency or affinity are not part of this list. Unmarked numbers belong to inactive results. No stated cut-off is given here; in the data, inconclusive means inhibition above about 80% without an active follow-up result; inactive means below that; test concentration not stated here.

Assay: M. tuberculosis H37Rv growth inhibitors, H37Rv strain (AID 1626);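 further: bacteria incubated seven days before Alamar blue readout; 0% = bacteria only wells and 100% = bacteria with antibiotic wells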
Conditions: hits give high values, concentration not given here

Row | SMILES | inhibition
1 | CC(=O)Nc1ccc2nc(SCC(=O)N3CCOCC3)sc2c1 | 5.08%
2 | O=C(Nc1ccc2nc(SCc3ccc(Cl)cc3)sc2c1)c1ccccc1C(=O)N1CCOCC1 | 4.76%
3 | CCCn1c(=O)c(C(=O)NCc2ccc(OC)c(OC)c2)c(O)c2ccccc21 | -0.33%
4 | Cc1ccc(-c2nc(NC(=O)c3cc(C(C)(C)C)nn3C)sc2C)cc1Cl | 78.4%
5 | COc1ccc(-c2nc(NC(=O)c3nc4nccc(C)n4n3)sc2C)cc1 | -7.46%
6 | C1CN(CC2CCN(c3nc4nonc4nc3N3CCSCC3)CC2)CCO1 | -0.53%
7 | CCCCc1ccc(NC(=O)CC(C)=O)cc1 | 77.5%
8 | CCCCc1ccc(NC(=O)CC(C)(C)C)cc1 | 5.76%
9 | CCCCc1ccc(NC(=O)OC)cc1 | 58%
10 | CCCCc1ccc(NC(=O)N[C@@H](C)C(=O)O)cc1 | 0.78%
11 | CCN(CC)C(=O)C1=C(C)Nc2ncnn2C1c1cccnc1 (centres undefined) | -0.97%
12 | Cc1nn2c(-c3ccccc3)ccnc2c1-c1ccccc1 | -0.56%
13 | OCC1OC(n2nnc3ccccc32)C(O)C(O)C1O (centres undefined) | -9.39%
14 | Cc1cc(NC(=O)CCl)no1 | 65%
15 | Cc1cc(NC(=O)CCl)on1 | 0.735%
16 | CSc1nc(=O)n2cc(C)ccc2n1 | 0.11%
17 | CCOC(=O)C(NC(C)=O)(Nc1ccc(S(=O)(=O)Nc2cc(C)nc(C)n2)cc1)C(F)(F)F (centres undefined) | -6.92%
18 | O=C(Nc1ccccc1)c1ccc(CSc2ncccn2)cc1 | 3.69%
19 | Cc1ccc(NC(=O)c2ccc(CSc3ccccn3)cc2)cc1 | 14.1%
20 | CCOC(=O)C(=CNc1ccc(Oc2cncc(Cl)c2)nc1)C(=O)OCC | 2.61%
21 | Cc1onc(-c2ccccc2Cl)c1C(=O)Nc1ccc(-n2nncc2-c2ccco2)cc1 | 68%
22 | O=C(Nc1ccc(-n2nncc2-c2ccco2)cc1)c1ccc(F)cc1 | 0.33%
23 | Cc1ccc(-c2nnn(CC(=O)N3CCCCC3)n2)o1 | -0.84%
24 | CC(OC(=O)C1=COCCO1)C(=O)Nc1ccccc1C#N (centres undefined) | -7.04%
25 | CC(C)(C)NC(=O)Nc1ccc(Br)cc1 | -1.24%

Row | SMILES | inhibition
26 | CCC(C)NC(=O)Nc1ccc(Br)cc1 (centres undefined) | 1.26%
27 | COc1c(Cl)cc(Cl)cc1C(=O)Nc1ccc(NC(=O)c2cccs2)cc1 | 56.1%
28 | COc1ccc(C(=O)/C=C\c2ccc(NC(=O)c3cccs3)cc2)cc1 | -0.27%
29 | CC1SCC(=O)N(CC(=O)Nc2ccc3c(c2)OCCO3)C1=O (centres undefined) | 2.44%
30 | Nc1nc2ccccc2n1C(=O)c1ccco1 | 2.98%
31 | Cn1c(CNC(=O)c2ccc(F)cc2)nc2ccccc21 | -0.81%
32 | Cc1ccc(S(=O)(=O)/N=C(\c2ccc(F)cc2)n2c(C)nc3ccccc32)cc1 | 4.23%
33 | Nc1nc2ccccc2n1C(=O)CCc1ccccc1 | 0.09%
34 | O=C(COc1ccc2ccccc2c1)N1c2ccccc2Sc2ccccc21 | 2.2%
35 | CN(Cc1ccccc1)S(=O)(=O)c1ccc(NS(C)(=O)=O)cc1 | -4.2%
36 | CC(=O)Nc1cc(Br)ccc1O | 3.76%
37 | CN(Cc1ccccc1)C(=O)c1cc2ccccc2o1 | 6.83%
38 | CCOc1cc(C(=O)Nc2ccc(F)cc2)cc(Br)c1OC | 9.07%
39 | CCN(CC)c1ccc(/C=N/OCC(=O)N2CCCc3ccccc32)cc1 | 1.23%
40 | Cc1ccccc1-c1cnn(-c2cccc([N+](=O)[O-])c2)c1N | 5.3%
41 | CNc1c([N+](=O)[O-])cnn1-c1ccccc1Cl | 4.21%
42 | O=C(CSc1nnc(NC(=O)Cc2ccccc2)s1)NCc1ccco1 | -1.92%
43 | O=C(O)c1sccc1S(=O)(=O)c1ccccc1 | -0.34%
44 | Cn1nccc1C(=O)Oc1ccc(/C=N/NC(=O)c2ccccc2O)cc1 | -6.68%
45 | Cc1nnc(Cl)c2nn(-c3ccccc3)c(C)c12 | -0.17%
46 | Cc1cccc(CSc2nnc(CCNC(=O)OC(C)(C)C)o2)c1 | 15%
47 | Cc1ccc(CSc2nnc(CCNC(=O)OC(C)(C)C)o2)cc1 | 7.99%
48 | CC(C)(C)OC(=O)NCCCCCc1nnc(SCc2ccc(F)cc2)o1 | 60.9%
49 | CC(C)(C)OC(=O)NCCCCCc1nnc(SCc2cccc(F)c2)o1 | 75%
50 | O=S(=O)(NC1CCCc2ccccc21)c1cnc[nH]1 (centres undefined) | 1.01%

Row | SMILES | inhibition
51 | Nc1ccccc1C(=O)OCC(=O)c1ccc2c(c1)OCCO2 | -1.04%
52 | O=C(COC(=O)c1cccs1)c1ccc2ccccc2c1 | 7%
53 | Nc1nc(N)c(N=Nc2ccc(SCC(=O)O)cc2)c(=O)[nH]1 | -4.15%
54 | CN(C)S(=O)(=O)N(CC(=O)NCCSCc1ccccc1)c1ccccc1 | 22.6%
55 | Cc1ccc(CN2CCN(Cc3ccncc3)CC2CCO)o1 (centres undefined) | -0.74%
56 | CCN(CC)CCOC(=O)c1ccc([N+](=O)[O-])cc1 | 1.65%
57 | O=C1c2ccccc2C(=O)N1c1ccc(Cl)cc1 | -5.9%
58 | Cc1ccc(N2C(=O)C3C(c4ccccc4)(C2=O)C3(c2ccccc2)c2ccccc2)cc1 (centres undefined) | 7.89%
59 | CCc1ccccc1N1C(=O)c2cccc3c(N4CCOCC4)c([N+](=O)[O-])cc(c23)C1=O | 7.95%
60 | Cc1cccc(N2C(=O)c3cccc4c(N5CCCCC5)c([N+](=O)[O-])cc(c34)C2=O)c1C | 9.67%
61 | COCCNS(=O)(=O)c1cc(-c2nn(C)c(=O)c3ccccc23)ccc1C | -0.86%
62 | Cc1sc2nc(COC(=O)c3cccc(OC(F)F)c3)[nH]c(=O)c2c1C | 11.1%
63 | COc1ccccc1NC(=O)C(=O)N/N=C/c1ccc([N+](=O)[O-])s1 | 4.5%
64 | Cc1cc([N+](=O)[O-])ccc1NC(=O)/C=C/c1cccs1 | -0.49%
65 | Cc1ccc(NC(=O)COC(=O)c2ccc([N+](=O)[O-])s2)c(C)c1 | 9.26%
66 | Cc1ccccc1NC(=O)/C=C/c1cccs1 | -3.01%
67 | CCNc1nc(NCC)nc(SCCOc2ccc(C)cc2)n1 | 15.1%
68 | COc1ccc(S(=O)(=O)NCC2CCCN(C(=O)c3ccco3)C2)cc1 (centres undefined) | -5.58%
69 | Cc1cc(CNC(=O)CC2C(=O)NCCN2CC(c2ccccc2)c2ccccc2)on1 (centres undefined) | 1.54%
70 | Cn1ncc2c(Nc3ccccc3Cl)nc(Nc3ccccc3Cl)nc21 | 29.2%
71 | Cn1ncc2c(Nc3ccc(O)cc3)nc(Cl)nc21 | -3.66%
72 | COc1ccc(-n2c(SCC(=O)O)nc3sc4c(c3c2=O)CCC4)cc1 | -7.18%
73 | Cc1nc2ccccc2n1Cc1n[nH]c(=S)n1-c1ccc(Cl)cc1 | -9.13%
74 | CCCn1c(Nc2ccc(Cl)cc2)nc2ccccc21 | 3.28%
75 | CCc1c(C)[nH]n(-c2nc(-c3ccccc3)cs2)c1=O | 5.2%

Row | SMILES | inhibition
76 | NS(=O)(=O)c1ccc(N=Nc2c(-c3ccccc3)[nH]n(-c3nc(-c4ccccc4)cs3)c2=O)cc1 | 15.4%
77 | CC(C)[C@H](NC(=O)NCc1ccc(F)cc1)C(=O)O | -4.85%
78 | COc1ccc(C(NC(=O)c2ccc(F)cc2)c2ccccc2)cc1 (centres undefined) | -2.49%
79 | COc1ccc(-c2noc(CCCC(=O)Nc3cccnc3)n2)cc1OC | -1.27%
80 | CCOc1cc(CNc2ccc3c(c2)CCC3)ccc1OC | 46.6%
81 | COc1ccc(CNc2ccc3c(c2)CCC3)cc1OC | 45.5%
82 | CC(NC(=O)c1ccc(OC2CCN(S(=O)(=O)N(C)C)CC2)cc1)C1CC1 (centres undefined) | -9.26%
83 | CC(=O)c1ccc(N(C(=O)Cn2nnc3ccccc32)C(C(=O)NC2CCCCC2)c2cn(C)nc2C)cc1 (centres undefined) | -5.66%
84 | Clc1ncnc2scc(-c3ccccc3)c12 | -11.5%
85 | Clc1nc(-c2cccnc2)nc2scc(-c3ccccc3)c12 | 8.19%
86 | Nc1ccc(C(=O)OCc2nc3ccccc3s2)cc1 | -2.83%
87 | O=C(OCc1nc2ccccc2s1)c1ccccc1O | 16.7%
88 | O=C(COC(=O)c1ccc(Br)o1)Nc1nc2ccccc2s1 | -3.5%
89 | O=C(COC(=O)c1ccco1)Nc1nc2ccccc2s1 | -0.64%
90 | CC(OC(=O)C(NC(=O)c1ccco1)C(C)C)C(=O)Nc1ncc(Cl)cc1Cl (centres undefined) | -14.4%
91 | Cc1c(N=Cc2nc3ccccc3n2C)c(=O)n(-c2ccccc2)n1C | -8.83%
92 | CCN(CC)Cc1cc(C(=O)O)c(C)o1 | -8.95%
93 | Cc1ccc(C2(C)NC(=O)N(Cc3c(C)noc3C)C2=O)cc1 (centres undefined) | -0.8%
94 | O=C(Nc1ccc([N+](=O)[O-])cn1)C1CC1 | 5.22%
95 | O=C(NCc1cccc(Cl)c1)c1ccco1 | 0.19%
96 | CN1c2ccc([N+](=O)[O-])cc2CC2(C(=O)NC(=O)N(c3ccccc3)C2=O)C1c1ccccc1 (centres undefined) | 76.5%
97 | CC1CN2c3ccc([N+](=O)[O-])cc3CC3(C(=O)N(C)C(=O)N(C)C3=O)C2C(C)O1 (centres undefined) | -12.5%
98 | CN1C(=O)N(C)C(=O)C2(Cc3cc([N+](=O)[O-])ccc3N(C)C2c2ccccc2)C1=O (centres undefined) | -13.2%
99 | CN1c2ccc([N+](=O)[O-])cc2CC2(C(=O)NC(=O)NC2=O)C1c1ccccc1 (centres undefined) | 0.68%
